# Experimental data from PubChem BioAssay AID1159583 (ICCB-Longwood Screening Facility, Harvard Medical School, 2016).
# “And” between values parts separate entries of the source, which are not always exact repeats. Equal entries are not always repeated. Among all 300,000 compounds or so, about 310 (0.1%) were called active. Rule as the data show it: active = fluorescence inhibition mostly above about 23% (no sharp cut-off); inactive = mostly below about 17%. Shown is part of a subset that was picked to be rich in actives.
# Assay: hypoxia reporter signal reduction in M. tuberculosis – fluorescence, absorbance growth readout, primary screen (AID 1159583)
# Details: M. tuberculosis hypoxia-regulated fluorescent reporter, stronger effect = higher value, concentration not given here; growth inhibition: measured here: M. tuberculosis growth (absorbance)
SMILES,fluorescence inhibition,growth inhibition
Cc1ccc(C=NNC(=O)CCCOc2ccc(Cl)cc2Cl)cc1[N+](=O)[O-],1.7% (inactive),5.81%
N#CC(=Cc1ccc(O)c(O)c1)C(=O)c1ccc(O)c(O)c1,-0.458% (inactive),-7.09%
CCOc1ccc2c(c1)C(c1ccc(C)cc1)=NNC(c1ccc(C)cc1)=N2,21.9% (inactive),10.8%
COc1ccc(Cl)cc1NC(=O)CC(C)=NNC(=O)COc1ccc(C)cc1,13.3% (inactive),3.14%
CC(CC(O)(C=NO)c1ccccc1)=NO (centres undefined),10% (inactive),6.39%
COc1ccccc1C=NNC(=O)CCn1cnc2ccccc21,4.69% (inactive),-0.174%
CC(C)(C)OC(=O)NC(Cc1ccccc1)C(=O)NC(CO)C(O)C1CC1C(=O)NC1CC1 (centres undefined),14.6% (inactive),4.91%
O=C(NN=Cc1c[nH]c2ccccc12)c1cc2ccccc2o1,0.899% (inactive),8.76%
O=C1CC2c3c(cccc3CN1Cc1ccc(F)cc1)CC(O)C2O (centres undefined),13.8% (inactive),7.24%
CC(=NNC(=O)c1cc(-c2cccc([N+](=O)[O-])c2)n[nH]1)c1ccc(F)cc1,14.8% (inactive),-5.45%
COc1ccc(-c2nn(-c3ccccc3)cc2C=NNC(=O)c2cccc(S(=O)(=O)Nc3ccccc3OC)c2)cc1,12.6% (inactive),0.139%
CC(C)(C)OC(=O)CC1CC=CCC(CC(=O)NC(CO)Cc2ccccc2)C(=O)NC(C(C)(C)C)COC1=O (centres undefined),0.171% (inactive) and 3.19% (inactive),4.91% and 7.16%
Cc1nn(-c2ccccc2)c(Cl)c1C=NNC(=O)c1cccc(S(=O)(=O)N2CCCC2)c1,10.2% (inactive),5.33%
Cc1ccc(C2C3C(=O)N(C)C(=O)C3[C@]3(C)C(=O)N(CC4CC4)CC(=O)N23)o1 (some centres undefined),3.26% (inactive),-2.47%
COc1ccc(C=NNc2c(Cl)cc(Cl)cc2Cl)cc1CN1CCOCC1,-4.05% (inactive),12.6%
CC(=NNC(=O)c1csc(C)c1C)c1ccco1,12.3% (inactive),18.1%
COc1ccc(-c2sc3ccccc3c2C=Cc2ccc(OC)c(OC)c2)cc1,17.3% (inactive),10%
CC1(C)CC(=O)CC(=NNC(=O)C2CC2c2ccccc2)C1 (centres undefined),-1.34% (inactive),15.1%
CCOC(=O)C(=Cc1ccc(C)cc1)NC(=O)c1ccccc1,1.97% (inactive),2.94%
CCN(CC)CCOc1ccc2c(c1)C(=NNC(=O)c1ccccn1)c1cc(OCCN(CC)CC)ccc1-2,46.2% (active),20.2%
C=C1CCN(C(C(=O)NCc2ccc(OC)cc2)C(C)C)S(=O)(=O)c2ccccc21 (centres undefined),1.86% (inactive),4.01%
CC(Oc1ccccc1[N+](=O)[O-])C(=O)NN=Cc1ccoc1 (centres undefined),-0.473% (inactive),0.98%
C[C@@]12CCC=CC1C(c1ccc(C(F)(F)F)cc1)N(Cc1ccccc1)C2=O (some centres undefined),11.1% (inactive),10.9%
O=[N+]([O-])c1ccc(Cl)cc1NN=Cc1ccncc1,6.88% (inactive),-1.48%
O=C(C1=CC(c2csc3ccccc23)CC(OCc2ccc(CO)cc2)O1)N1CCCCCCC1 (centres undefined),5.62% (inactive),15.1%
Cc1ccc(S(=O)(=O)N(C)CC(=O)NN=Cc2ccc(C)o2)cc1,-4.3% (inactive),1.08%

SMILES,fluorescence inhibition,growth inhibition
CC(=NNC(=O)OC(C)(C)C)c1ccc(-n2ccnc2)cc1,11.1% (inactive),15.9%
COc1cccc(C=NNC(=O)CSCC(=O)Nc2ccccc2)c1O,0.94% (inactive),11.7%
Cc1ccc(-c2c(C(=O)NN=Cc3ccc(C)o3)nnn2-c2nonc2N)cc1,3.86% (inactive),8.97%
Cn1cc([N+](=O)[O-])c(C(=O)NN=Cc2ccc([N+](=O)[O-])cc2)n1,-5.59% (inactive),5.33%
COC(=O)c1ccc2[nH]c(C(C)O)c(C(C)O)c2c1 (centres undefined),-12.5% (inactive),0.422%
COc1ccc(NC(=O)COC(=O)CON=C(C)c2ccc3c(c2)OCO3)cc1S(N)(=O)=O,-7.57% (inactive),-2.6%
NC(Cc1cccc2ccccc12)=NOC(=O)Cc1cccs1,2.6% (inactive),4.27%
CCCN(CCC)Cc1c(C(=O)NN=Cc2c[nH]c3ccccc23)nnn1-c1nonc1N,-3.6% (inactive),2.65%
CC(=NO)C(C)(C)Nc1cccc(F)c1,-1.15% (inactive),4.49%
O=C(Cc1n[nH]c(=O)[nH]c1=O)NN=CCCc1ccccc1,11.1% (inactive),4.96%
COc1ccc(C2CC=C(C(=O)O)C(c3ccccc3F)N2S(=O)(=O)c2ccc(C)cc2)cc1OC (centres undefined),19.4% (inactive),4.47%
CN1CCSC1=CC=C1C(=O)N(C)C(=S)N1C,41.3% (active),10.5%
COC(=O)C1C[C@@]2(Br)c3ccccc3N(S(=O)(=O)c3ccccc3)C2N1C(=O)OC (some centres undefined),-0.203% (inactive),-1.54%
C=C1CC(C(=O)NN=Cc2ccc(O)cc2)C1,2.24% (inactive),7.43%
CC1CC2C3CCC4=CC(=O)C=C[C@]4(C)[C@@]3(F)C(O)C[C@]2(C)C1C(=O)CO (some centres undefined),-3.35% (inactive),0.308%
C=CCNC(=S)N=c1sccn1C,6.54% (inactive),-7.89%
CCN1C(=O)C2C(c3ccc(-c4cccc(Cl)c4)cc3)N[C@@](C)(C(=O)OC)C2C1=O (some centres undefined),8.93% (inactive),17.5%
CC(=NNC(=O)C(=O)Nc1ccc(C)c(Cl)c1)c1ccncc1,9.7% (inactive),2.87%
CCCCN1C(N)=NCC1CCCCN (centres undefined),3.89% (inactive),4.01%
CC(C)(O)C1C2OC(=O)C1[C@]1(O)CC3O[C@]34C(=O)OC2[C@]14C (stereo partly drawn) (tested in a mixture with another compound),-0.0447% (inactive),5.86%
Cc1ccc(S(=O)(=O)NN=Cc2ccc(OC3CSC3)cc2)cc1,-5.05% (inactive),2.12%
Cc1ccc(NCC(=O)NN=Cc2ccc([N+](=O)[O-])o2)cc1,-3.3% (inactive),3.65%
COc1ccc(C2OCC3OC(O)C(NC(C)=O)C(O)C3O2)cc1 (centres undefined),4.65% (inactive),11.9%
COc1ccc(C=NNc2nc(=O)[nH]nc2C)cc1[N+](=O)[O-],5.04% (inactive),5.94%
O=C(CN1CCN(Cc2ccc(Cl)cc2)CC1)NN=Cc1cccs1,6.55% (inactive),-3.12%
COc1ccccc1C=NNC(=O)c1ccc2c(c1)OCO2,14.7% (inactive),5.14%
